Data on 2 compounds can be found in PubChem BioAssay AID720631 (The Scripps Research Institute Molecular Screening Center, 2013).

The list shows a part of the results. Values without a mark were called inactive.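 Rule for the calls: active = inhibition above the mean of compounds lying within the control limits plus 3 SD (cut at about 16% in these data); inactive = the rest.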

As a reminder, the inhibition is the change of the read-out against control, counted positive when it falls.

The test has as its target Fibrinogen beta chain (Homo sapiens) (UniProt P02675). In words: Tn6 displacement from DD(E) complex – biochemical, fluorescence polarization, human fibrin, Tn6 probe, confirmation (AID 720631).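 Note: 0% = plate median of compound wells and 100% = inhibitor peptide control.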 The conditions noted are these: FP displacement of TRITC-Tn6 peptide from DD(E); at 8.3 µM; stronger effect = higher value. Background: In fluorescence polarisation assays a small probe gives low polarisation when free and higher when bound to something large.

Sequence of Fibrinogen beta chain (Homo sapiens) (P02675 whole entry, looked up): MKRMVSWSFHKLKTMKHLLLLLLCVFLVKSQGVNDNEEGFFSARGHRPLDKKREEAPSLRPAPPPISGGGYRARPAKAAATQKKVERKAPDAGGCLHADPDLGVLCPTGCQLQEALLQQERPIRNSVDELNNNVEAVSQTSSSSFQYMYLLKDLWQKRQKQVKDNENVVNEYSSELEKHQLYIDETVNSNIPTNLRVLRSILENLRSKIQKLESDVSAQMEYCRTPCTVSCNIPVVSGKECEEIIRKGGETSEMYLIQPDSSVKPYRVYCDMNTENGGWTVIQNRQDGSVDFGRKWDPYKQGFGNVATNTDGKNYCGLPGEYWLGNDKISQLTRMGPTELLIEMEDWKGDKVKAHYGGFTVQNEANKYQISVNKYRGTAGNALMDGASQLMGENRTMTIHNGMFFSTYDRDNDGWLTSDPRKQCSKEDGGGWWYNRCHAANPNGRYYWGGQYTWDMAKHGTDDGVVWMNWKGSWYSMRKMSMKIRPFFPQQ

In the case of `COc1ccc2c(c1O)-c1cccc3c1[C@@H](C2)N(C)CC3`, the inhibition is -8.1%.

With `Cc1cc(N2CCNC[C@@H]2C)ccc1N1CC[C@H](O)C1`, the inhibition was 2.65%.
